AMA1 RON2 block – inhibitors of Plasmodium falciparum AMA1-RON2 interaction. AlphaScreen AMA1-biotinylated RON2 peptide binding. Potency, µM (titrated, usually from 58.2 µM), for the others: top-dose activity change, negative = inhibition, most hits filed as inhibitors. hit rate 0.2% among 360,000;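 note: 0% = vehicle wells and -100% = peptide control; nearly all actives have a fitted effect of over 45% in size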
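AMA1 (3D7) with his tag at 25 nM final met compounds first, then biotinylated RON2 peptide at 25 nM; detection used donor plus acceptor beads, 10 µg/mL apiece, read by AlphaScreen after 30 min at room temperature.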
Pf growth 48h – inhibits P. falciparum growth in the first generation, 48 h; P. falciparum luciferase growth in erythrocytes, 48 h; Potency, µM (series often up to 28.7 µM), for inactives: at the highest dose activity change, negative = inhibition, most hits filed as inhibitors; hit rate 5.9% among 310,000; AID 504832; note: % is set by controls: 0 for no effect and ±100 for the full control effect
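Luminescence readout; reporter = integrated firefly luciferase in P. falciparum. RBC culture at 2% hematocrit, 0.1% parasitemia final, 37 C/5% CO2; decreased signal taken as growth inhibition.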
SARS PLpro yeast – blocks SARS-CoV papain-like protease in a yeast assay; S. cerevisiae expressing SARS-CoV PLpro, growth rescue; Potency, µM (top dose mostly 32.9 µM), for the others: top-dose activity, positive = growth rescue, hits mostly activators; hit rate 0.19% among 330,000; AID 485353; calls by dose curve; note: 0% is about no effect; nearly all actives have a fitted effect of over 55% in size
Pf growth 96h – P. falciparum growth inhibition at 96 hour, primary screen for plastid delayed-death inhibitors | P. falciparum luciferase reporter growth, 96 h | Potency, µM (doses to about 28.7 µM), inactives show top-dose activity change, negative = inhibition, hits mostly inhibitors | hit rate 6.9% among 320,000 | AID 504834; note: % is set by controls: 0 for no effect and ±100 for the full control effect
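P. falciparum expressing integrated firefly luciferase, in erythrocytes at 2% hematocrit, 0.05% parasitemia, incubated with compounds 96 h at 37 C, 5% CO2. Growth inhibition read as loss of luminescence; two-generation exposure targets delayed-death apicoplast inhibitors.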
Starred values were filed as active, the others as inactive; [ ] = dose if it differs, or a comment. Shown are actives, neighbours in structure and some others; about 9.4% of the full set was active somewhere. Unless noted, calls come from the whole dose curve; as a rule, active = well fitted curve in the direction sought with a large enough effect; inconclusive = small, poorly fitted or top-dose-only effect, or another doubt; inactive = no such curve, though single readings can be large; an effect the other way counts as inactive or inconclusive. Potency is the fitted concentration of half-maximal effect.

`CCCCC(c1nnnn1CC1CCCO1)N1CCN(c2nc3ccccc3s2)CC1` (centres undefined) gave AMA1 RON2 block inconclusive, Pf growth 48h 13µM*, SARS PLpro yeast -3% and Pf growth 96h 1%.
Screening C=CCNC(=O)C1CC(=O)N(c2ccc(OCC(=O)Nc3ccc(CC)cc3)cc2)C1 (centres undefined) returned AMA1 RON2 block -4%, Pf growth 48h 7%, SARS PLpro yeast 4% and Pf growth 96h inconclusive.
`Cc1ccccc1Cn1c2ccccc2c2cnn(CC(=O)NCCCN3CCN(C)CC3)c(=O)c21` gave AMA1 RON2 block 4%, Pf growth 48h inconclusive, SARS PLpro yeast -3% and Pf growth 96h inconclusive.
For CCOC(=O)C1=CN(CC)S(=O)(=O)NC1CCc1ccccc1 (centres undefined) the results were AMA1 RON2 block 33% and SARS PLpro yeast -9%.
N#Cc1ccccc1Cn1cc(/C=C/[N+](=O)[O-])c2ccccc21 was read as AMA1 RON2 block -9%, Pf growth 48h 9.3µM*, SARS PLpro yeast -103% and Pf growth 96h 21%.
Screening CC(C)CCn1c(=O)c2ccccc2n2c(CN(C)Cc3ccccc3)nnc12 returned AMA1 RON2 block -8%, Pf growth 48h inconclusive, SARS PLpro yeast -8% and Pf growth 96h 13µM*.
Oc1c(CN2CCCCC2)cc(Br)c2cccnc12 was read as AMA1 RON2 block -68%, Pf growth 48h 2.6µM*, SARS PLpro yeast -40% and Pf growth 96h inconclusive.
Cc1cc(C)c(NC(=O)Nc2ccccc2)c(Cl)c1 was read as AMA1 RON2 block 1%[2.32 µM], Pf growth 48h 9%, SARS PLpro yeast inconclusive and Pf growth 96h 26%.
Screening Cc1noc(C)c1S(=O)(=O)N1CCC(C(=O)NCCCN2CC(C)CC(C)C2)CC1 (centres undefined) returned AMA1 RON2 block -2%, Pf growth 48h 3%, SARS PLpro yeast 0% and Pf growth 96h inconclusive.
Screening COc1cc(SC)ccc1C(=O)Nc1nc2ccccc2[nH]1 returned AMA1 RON2 block 5%, Pf growth 48h inconclusive, SARS PLpro yeast -79% and Pf growth 96h 0.17µM*.
For C[C@@H]1CN([C@@H](C)CO)C(=O)CCCn2nncc2CO[C@@H]1CN(C)C(=O)Cc1ccccc1 the results were AMA1 RON2 block -8%.
For Cc1ccc(-c2nnc(Nc3ccc(C(=O)N(C)C)cc3)c3ccccc23)cc1S(=O)(=O)NCC1CCCO1 (centres undefined) the results were AMA1 RON2 block -26%, Pf growth 48h 2.3µM*, SARS PLpro yeast -8% and Pf growth 96h inconclusive.
For CCOc1ccccc1NC(=O)CSc1ccc(-c2ccco2)nn1 the results were AMA1 RON2 block -14%, Pf growth 48h -14%, SARS PLpro yeast -3% and Pf growth 96h inconclusive.
For O=C(c1ccccc1Cc1ccccc1)N1CCN(S(=O)(=O)c2ccccc2)CC1 the results were AMA1 RON2 block 16%, Pf growth 48h -28%, SARS PLpro yeast 2% and Pf growth 96h inconclusive.
CCOC(=O)CSc1ccc2nnc(-c3ccncc3)n2n1 was read as AMA1 RON2 block -15%, Pf growth 48h 0%, SARS PLpro yeast -8% and Pf growth 96h 2%.
O=C(N[C@@H](Cc1ccccc1)C(=O)NC1CC1)c1ccc(Cl)cc1 was read as AMA1 RON2 block 8%, Pf growth 48h inconclusive, SARS PLpro yeast -12% and Pf growth 96h -6%.
Screening NC(CCC(=O)N[C@@H](CS)C(=O)NCC(=O)O)C(=O)O (some centres undefined) returned Pf growth 48h 2.1µM* and Pf growth 96h 3µM*.
`CC1CCC(C(C)C)C(OCC(O)CN2CCOCC2)C1` (centres undefined) gave AMA1 RON2 block 10%, Pf growth 48h -6% and SARS PLpro yeast -5%.
COc1cc2c(C#CCO)c(-c3ccc(C#N)cc3)oc(=O)c2cc1OC was read as AMA1 RON2 block 0% and SARS PLpro yeast -2%.
`O=C(Nc1ccc(Cl)cc1)/C(=C/c1ccc([N+](=O)[O-])cc1)c1nc2ccccc2s1` gave Pf growth 48h 2.1µM*, SARS PLpro yeast -2% and Pf growth 96h 1.5µM*.

Screening results: PubChem, National Center for Advancing Translational Sciences (NCATS)
